Our source for the growth values is PubChem BioAssay (NCI).

SMILES strings stand for the structures. Compounds without any hit were thinned out: in the full panel of roughly 83,000, 20% have a hit.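 Activity criterion: percent growth below 10, measured after cells in 96-well plates were exposed to a single compound concentration for 48 hours.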 Values without a mark were called inactive. Calls of active or inactive are those of the source.

Test systems include SR leukemia; RPMI-8226 leukemia; OVCAR-8 ovarian; OVCAR-5 ovarian; OVCAR-4 ovarian; SK-OV-3 ovarian; IGROV1 ovarian; OVCAR-3 ovarian; HS 578T breast; T-47D breast; BT-549 breast; MDA-MB-435 melanoma; SW-620 colon; HCT-116 colon; HCC-2998 colon; KM12 colon; MDA-MB-468 breast; MCF7 breast; NCI/ADR-RES ovarian.
What all share (experiment): NCI-60 one-dose screen, 48 h (100 = growth as untreated, 0 = no growth, -100 = all killed)
Common to all, as to conditions: 10 µM unless noted

On to `CC(=O)c1cc(C(=O)c2ccccc2)n2c1ccc1ccccc12`, for which the growth is 81.4% with SR leukemia; 95.6% in the experiment on RPMI-8226 leukemia; 99% with OVCAR-8 ovarian; 103% with OVCAR-5 ovarian; 102% in the experiment with OVCAR-4 ovarian; 85.8% in the experiment on SK-OV-3 ovarian. The growth was 88.6% in the experiment on IGROV1 ovarian; 112% with OVCAR-3 ovarian; 94.1% in the experiment on HS 578T breast; 83.5% in the experiment on T-47D breast; 73% with BT-549 breast; 108% in the experiment with MDA-MB-435 melanoma. For the same compound, the growth was 99.3% with SW-620 colon; 82.4% in the experiment on HCT-116 colon; 121% with HCC-2998 colon; 83.1% with KM12 colon; 93.9% in the experiment with MDA-MB-468 breast.
For `O=c1oc2ccc(Br)cc2cc1C1=CSc2nc3sc4c(c3c(=O)n2N=C1)CCCC4`, the growth in the experiment with SR leukemia was 86.6%; in the experiment with RPMI-8226 leukemia it was 101%; with OVCAR-8 ovarian, 99.9%; with OVCAR-5 ovarian, 102%; in the experiment with OVCAR-4 ovarian, 86.1%; in the experiment with SK-OV-3 ovarian, 80.3%. Moreover, the growth with IGROV1 ovarian is 90.8%; in the experiment with OVCAR-3 ovarian, 115%; in the experiment on HS 578T breast it was 93.1%; with T-47D breast it was 76.9%; with BT-549 breast, 95.4%; in the experiment with MDA-MB-435 melanoma, 95.1%. Also, the growth in the experiment with SW-620 colon was 108%; in the experiment with HCT-116 colon it was 96.4%; in the experiment with HCC-2998 colon it was 125%; in the experiment with KM12 colon it was 97.6%; in the experiment with MDA-MB-468 breast it was 104%.
Regarding `Cc1ccc(NCC(=O)Cn2cc(COc3ccc(C=Nc4cnc5ccccc5c4)cc3)nn2)cc1`, the growth with SR leukemia is 103%; in the experiment on RPMI-8226 leukemia it was 110%; in the experiment on OVCAR-8 ovarian it was 103%; in the experiment on OVCAR-5 ovarian, 107%; in the experiment on OVCAR-4 ovarian it was 113%; with SK-OV-3 ovarian it was 98.4%. Besides, the growth with IGROV1 ovarian is 112%; in the experiment with OVCAR-3 ovarian, 139%; in the experiment on HS 578T breast, 106%; in the experiment with T-47D breast, 105%; in the experiment on BT-549 breast, 115%; in the experiment with MDA-MB-435 melanoma, 113%. Besides, the growth in the experiment on SW-620 colon is 113%; in the experiment with MCF7 breast it was 102%; in the experiment with HCT-116 colon, 110%; in the experiment with HCC-2998 colon it was 101%; with KM12 colon, 105%; in the experiment with MDA-MB-468 breast, 100%.
For `C#CCOc1ccc(/C=N/Nc2nc(-c3ccc(F)cc3)cs2)cc1OC`, the growth is 25.5% in the experiment with SR leukemia; 35.5% with RPMI-8226 leukemia; 63.8% in the experiment with OVCAR-8 ovarian; 84.9% in the experiment with OVCAR-5 ovarian; 65.6% with OVCAR-4 ovarian; 88% in the experiment with SK-OV-3 ovarian. The growth is 72.6% in the experiment with IGROV1 ovarian; 71.2% with OVCAR-3 ovarian; 81.2% with HS 578T breast; 35.4% with T-47D breast; 24.5% in the experiment with BT-549 breast; 56.2% with MDA-MB-435 melanoma. In addition, the growth in the experiment on SW-620 colon is 86.7%; in the experiment with MCF7 breast it was 35.3%; in the experiment with HCT-116 colon, 44.6%; in the experiment with HCC-2998 colon it was 92.9%; with KM12 colon, 59.9%; in the experiment on MDA-MB-468 breast, 51.3%.
As to `COc1ccc(C(=O)/C=C/c2ccc(Oc3nc(Nc4ccc(F)cc4)nc(N(C)C)n3)c(OC)c2)cc1`, the growth was 12.2% in the experiment with SR leukemia; 4.01% (active) in the experiment on RPMI-8226 leukemia; 37.9% with OVCAR-8 ovarian; 82.6% with OVCAR-5 ovarian; 43.5% in the experiment on OVCAR-4 ovarian; 94.4% in the experiment with SK-OV-3 ovarian. In addition, the growth in the experiment with IGROV1 ovarian was 63.1%; in the experiment on OVCAR-3 ovarian it was 57.2%; in the experiment on NCI/ADR-RES ovarian it was 40%; with T-47D breast, 19.7%; in the experiment with BT-549 breast, -4.17% (active); in the experiment with MDA-MB-435 melanoma, 51.4%. Besides, the growth in the experiment on SW-620 colon is 12.4%; with MCF7 breast, 15.6%; in the experiment on HCT-116 colon, 0.959% (active); with HCC-2998 colon, 100%; with KM12 colon, 70.2%; in the experiment on MDA-MB-468 breast, 40.6%.
Take `CN1CCN(/C(=N\c2sc(-c3ccccc3)nc2-c2ccccc2)c2ccccc2)CC1`: the growth is 21.1% in the experiment on SR leukemia; 34.6% in the experiment with RPMI-8226 leukemia; 97.6% with OVCAR-8 ovarian; 70% with OVCAR-5 ovarian; 89.4% in the experiment with OVCAR-4 ovarian; 105% in the experiment on SK-OV-3 ovarian. Also, the growth with IGROV1 ovarian was 82.5%; in the experiment with OVCAR-3 ovarian, 111%; with HS 578T breast it was 88.7%; in the experiment on T-47D breast, 76.2%; in the experiment with BT-549 breast it was 77.5%; in the experiment with MDA-MB-435 melanoma, 79.7%. The growth with SW-620 colon was 79.5%; in the experiment with MCF7 breast, 75.1%; with HCT-116 colon it was 54.4%; in the experiment on HCC-2998 colon it was 77.5%; with KM12 colon, 24.5%; in the experiment with MDA-MB-468 breast it was 71.6%.
Turning to `CN(C)c1nc(NCCNS(=O)(=O)c2ccc(C3=Nc4c(N)nc(N)nc4NC(c4ccc(F)cc4)C3)cc2)nc(Nc2ccc(F)cc2)n1` (stereo not given), the growth with SR leukemia is 0.331% (active); with RPMI-8226 leukemia it was -6.35% (active); in the experiment on OVCAR-8 ovarian, 43.5%; in the experiment with OVCAR-5 ovarian, 78.2%; in the experiment with OVCAR-4 ovarian it was 40.8%; in the experiment on SK-OV-3 ovarian, 73.4%. Further, the growth in the experiment on IGROV1 ovarian was 38.6%; in the experiment with OVCAR-3 ovarian, 40.9%; with HS 578T breast it was 51.8%; in the experiment on T-47D breast it was 40.6%; in the experiment on BT-549 breast it was 48.7%; in the experiment with MDA-MB-435 melanoma, 31%. For the same compound, the growth is 39.4% in the experiment on SW-620 colon; 5.29% (active) in the experiment on MCF7 breast; 30.6% in the experiment on HCT-116 colon; 28.6% with HCC-2998 colon; 24.5% in the experiment with KM12 colon; -40.7% (active) in the experiment on MDA-MB-468 breast.
Regarding `COc1c(F)ccc(C(=O)Nc2ccc3nc(NC(=O)C4CCCN(S(=O)(=O)c5ccc(Br)s5)C4)sc3c2)c1F` (stereo not given), the growth in the experiment with SR leukemia is 44.3%; in the experiment on RPMI-8226 leukemia, 46.7%; with OVCAR-8 ovarian it was 94.9%; with OVCAR-5 ovarian, 105%; in the experiment with OVCAR-4 ovarian, 67.9%; with SK-OV-3 ovarian, 109%. The growth in the experiment with IGROV1 ovarian is 81.5%; in the experiment on OVCAR-3 ovarian it was 85.8%; in the experiment on NCI/ADR-RES ovarian, 84.8%; in the experiment with T-47D breast, 53.1%; in the experiment with BT-549 breast, 75.5%; in the experiment on MDA-MB-435 melanoma it was 84.1%. The growth is 100% with SW-620 colon; 53.8% in the experiment on MCF7 breast; 65.4% in the experiment on HCT-116 colon; 98.7% in the experiment with HCC-2998 colon; 75% with KM12 colon; 83.7% in the experiment on MDA-MB-468 breast.
Take `COc1ccc(C2=NN(c3ccccc3)C(c3ccc(OC)c(OCc4ccccc4)c3)C2)cc1OC` (stereo not given): the growth in the experiment with SR leukemia is 104%; in the experiment on RPMI-8226 leukemia it was 107%; with OVCAR-8 ovarian it was 96.3%; in the experiment on OVCAR-5 ovarian it was 110%; with OVCAR-4 ovarian it was 89.8%; in the experiment with SK-OV-3 ovarian, 93.4%. In addition, the growth in the experiment on IGROV1 ovarian was 84.1%; with OVCAR-3 ovarian it was 106%; in the experiment on HS 578T breast, 97.7%; in the experiment on T-47D breast, 84.4%; with BT-549 breast, 107%; in the experiment with MDA-MB-435 melanoma, 97.2%. In addition, the growth in the experiment with SW-620 colon was 101%; with MCF7 breast it was 84.9%; in the experiment on HCT-116 colon, 74.8%; with HCC-2998 colon, 107%; in the experiment with KM12 colon, 97.7%; with MDA-MB-468 breast, 101%.
